Assays:
Assay in all cases: log2 ratio of Biotin-Ahx-Ub-VS probe labelling (fragment/DMSO); higher = less target engagement (more negative = stronger competition), active = hit call of the paper (q ≤ 0.05, log2 ratio ≤ -1)
Details in all cases: compound concentration: 200 uM; treatment time: 3 h
[1] = target: USP34 (UniProt Q70CQ2)
Method in brief: (§1)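 HEK293T lysate, 495 µg per sample in Tris/CHAPS/IGEPAL buffer with protease inhibitors, was treated in triplicate with fragment at 200 µM or vehicle for 3 h and then with Biotin-Ahx-Ub-VS at 0.5 µM final for 1 h. Labelled DUBs were NeutrAvidin-enriched, digested with LysC and trypsin, and run by diaPASEF LC-MS/MS. Spectronaut label-free quantities were global-median-normalised, and values are average log2 fragment/vehicle ratios by unpaired t-test on proteins with ≥2 unique peptides.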

[2] = target: T1, USP36 (UniProt Q9P275)
T1 sequence (whole entry): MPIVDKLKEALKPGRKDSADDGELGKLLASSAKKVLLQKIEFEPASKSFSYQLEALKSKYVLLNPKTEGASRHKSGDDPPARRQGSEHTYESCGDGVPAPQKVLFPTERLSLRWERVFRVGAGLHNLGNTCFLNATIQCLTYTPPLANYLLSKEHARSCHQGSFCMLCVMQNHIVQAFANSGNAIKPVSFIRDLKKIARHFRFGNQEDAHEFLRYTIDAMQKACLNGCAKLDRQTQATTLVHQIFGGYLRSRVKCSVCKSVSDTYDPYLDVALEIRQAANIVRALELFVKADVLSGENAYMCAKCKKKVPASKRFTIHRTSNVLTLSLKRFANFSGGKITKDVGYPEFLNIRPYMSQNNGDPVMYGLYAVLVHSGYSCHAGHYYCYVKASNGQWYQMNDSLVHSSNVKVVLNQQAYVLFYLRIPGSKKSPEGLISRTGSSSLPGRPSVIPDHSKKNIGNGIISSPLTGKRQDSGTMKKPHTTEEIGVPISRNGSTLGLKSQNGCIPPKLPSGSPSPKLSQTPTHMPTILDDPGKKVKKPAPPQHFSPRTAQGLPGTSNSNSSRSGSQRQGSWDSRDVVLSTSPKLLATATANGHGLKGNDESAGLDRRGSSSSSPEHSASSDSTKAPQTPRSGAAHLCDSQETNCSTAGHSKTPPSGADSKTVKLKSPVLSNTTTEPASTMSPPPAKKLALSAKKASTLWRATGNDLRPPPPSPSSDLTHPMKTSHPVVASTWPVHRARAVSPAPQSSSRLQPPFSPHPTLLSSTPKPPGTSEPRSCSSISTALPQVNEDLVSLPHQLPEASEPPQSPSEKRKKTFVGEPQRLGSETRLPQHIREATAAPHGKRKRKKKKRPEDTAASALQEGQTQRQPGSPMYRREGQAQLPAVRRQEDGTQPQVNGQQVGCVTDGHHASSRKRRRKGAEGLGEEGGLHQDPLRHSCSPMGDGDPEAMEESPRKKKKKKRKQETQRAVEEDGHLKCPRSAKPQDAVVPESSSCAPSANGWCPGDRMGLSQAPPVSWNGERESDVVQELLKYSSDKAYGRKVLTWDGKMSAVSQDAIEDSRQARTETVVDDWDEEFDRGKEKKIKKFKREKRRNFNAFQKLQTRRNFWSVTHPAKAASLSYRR
Method in brief: as §1

[3] = target: T2, USP38 (UniProt Q8NB14)
T2 sequence (whole entry): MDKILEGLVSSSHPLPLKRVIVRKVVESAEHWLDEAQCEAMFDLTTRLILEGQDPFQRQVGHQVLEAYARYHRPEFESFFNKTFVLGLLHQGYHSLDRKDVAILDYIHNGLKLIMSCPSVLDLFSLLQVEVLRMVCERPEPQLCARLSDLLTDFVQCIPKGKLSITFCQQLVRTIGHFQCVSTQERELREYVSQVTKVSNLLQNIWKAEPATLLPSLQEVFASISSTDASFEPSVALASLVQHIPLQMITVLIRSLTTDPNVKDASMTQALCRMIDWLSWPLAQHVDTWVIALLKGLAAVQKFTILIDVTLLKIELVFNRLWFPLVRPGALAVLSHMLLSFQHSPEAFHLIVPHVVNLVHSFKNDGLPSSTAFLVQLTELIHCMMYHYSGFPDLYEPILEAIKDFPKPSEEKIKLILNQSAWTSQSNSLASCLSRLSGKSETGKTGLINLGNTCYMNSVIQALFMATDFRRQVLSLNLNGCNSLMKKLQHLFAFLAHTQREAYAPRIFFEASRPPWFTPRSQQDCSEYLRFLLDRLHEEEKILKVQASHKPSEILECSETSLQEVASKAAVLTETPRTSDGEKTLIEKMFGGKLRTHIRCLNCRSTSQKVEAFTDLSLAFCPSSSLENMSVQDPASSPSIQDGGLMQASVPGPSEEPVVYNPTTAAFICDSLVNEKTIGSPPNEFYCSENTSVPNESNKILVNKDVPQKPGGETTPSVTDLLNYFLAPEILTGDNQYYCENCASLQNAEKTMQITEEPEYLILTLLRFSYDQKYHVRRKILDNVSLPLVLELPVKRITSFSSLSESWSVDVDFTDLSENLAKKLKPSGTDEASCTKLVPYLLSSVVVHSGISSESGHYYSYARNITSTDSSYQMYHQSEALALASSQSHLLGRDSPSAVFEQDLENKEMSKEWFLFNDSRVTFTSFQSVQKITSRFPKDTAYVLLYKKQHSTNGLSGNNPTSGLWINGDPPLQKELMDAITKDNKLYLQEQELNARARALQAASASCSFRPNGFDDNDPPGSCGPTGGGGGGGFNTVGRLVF
Method in brief: as §1

[4] = target: T3, USP39 (UniProt Q53GS9)
T3 sequence (whole entry): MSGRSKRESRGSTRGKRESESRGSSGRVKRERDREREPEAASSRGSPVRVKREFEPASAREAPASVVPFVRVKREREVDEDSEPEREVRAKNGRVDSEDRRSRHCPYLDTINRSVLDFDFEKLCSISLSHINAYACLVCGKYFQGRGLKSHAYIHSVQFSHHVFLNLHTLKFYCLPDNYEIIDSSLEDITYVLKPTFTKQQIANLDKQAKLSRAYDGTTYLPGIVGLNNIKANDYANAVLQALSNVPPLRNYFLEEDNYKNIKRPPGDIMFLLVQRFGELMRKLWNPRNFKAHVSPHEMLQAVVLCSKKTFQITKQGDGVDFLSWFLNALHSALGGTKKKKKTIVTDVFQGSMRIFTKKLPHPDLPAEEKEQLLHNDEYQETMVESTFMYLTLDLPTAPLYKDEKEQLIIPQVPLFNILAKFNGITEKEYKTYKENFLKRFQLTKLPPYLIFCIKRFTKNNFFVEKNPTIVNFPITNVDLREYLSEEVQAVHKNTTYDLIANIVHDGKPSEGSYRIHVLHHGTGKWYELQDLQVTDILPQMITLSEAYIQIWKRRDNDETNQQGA
Method in brief: as §1

[5] = target: T4, USP4 (UniProt Q13107)
T4 sequence (whole entry): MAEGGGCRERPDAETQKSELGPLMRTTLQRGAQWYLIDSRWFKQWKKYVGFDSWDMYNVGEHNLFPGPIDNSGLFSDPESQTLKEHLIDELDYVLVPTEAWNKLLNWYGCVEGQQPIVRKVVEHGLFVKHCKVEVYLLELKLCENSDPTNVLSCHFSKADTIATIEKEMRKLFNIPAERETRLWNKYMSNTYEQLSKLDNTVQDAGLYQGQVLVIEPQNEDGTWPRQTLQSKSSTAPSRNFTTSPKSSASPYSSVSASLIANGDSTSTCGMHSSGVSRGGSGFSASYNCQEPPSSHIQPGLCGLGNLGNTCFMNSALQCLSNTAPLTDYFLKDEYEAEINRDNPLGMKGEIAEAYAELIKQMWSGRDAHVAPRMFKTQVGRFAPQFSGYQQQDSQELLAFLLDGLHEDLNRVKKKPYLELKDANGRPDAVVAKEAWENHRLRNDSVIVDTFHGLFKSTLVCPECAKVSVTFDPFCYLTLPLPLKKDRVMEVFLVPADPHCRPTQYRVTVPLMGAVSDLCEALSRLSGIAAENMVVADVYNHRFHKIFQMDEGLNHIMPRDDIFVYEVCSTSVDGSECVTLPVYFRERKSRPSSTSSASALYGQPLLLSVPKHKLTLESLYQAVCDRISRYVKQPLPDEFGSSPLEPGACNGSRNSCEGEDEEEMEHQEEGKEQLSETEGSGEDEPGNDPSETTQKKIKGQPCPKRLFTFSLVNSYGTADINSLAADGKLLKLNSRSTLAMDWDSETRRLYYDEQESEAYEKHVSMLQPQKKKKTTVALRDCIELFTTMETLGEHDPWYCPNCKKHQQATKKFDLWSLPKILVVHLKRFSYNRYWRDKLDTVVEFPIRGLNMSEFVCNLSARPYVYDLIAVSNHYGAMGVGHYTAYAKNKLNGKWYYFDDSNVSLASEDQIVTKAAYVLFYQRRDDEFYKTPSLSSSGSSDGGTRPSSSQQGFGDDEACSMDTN
Method in brief: as §1

Measured: log2 ratio of Biotin-Ahx-Ub-VS probe labelling

USP34, sequence (Q70CQ2 whole entry, the tested form may be a part): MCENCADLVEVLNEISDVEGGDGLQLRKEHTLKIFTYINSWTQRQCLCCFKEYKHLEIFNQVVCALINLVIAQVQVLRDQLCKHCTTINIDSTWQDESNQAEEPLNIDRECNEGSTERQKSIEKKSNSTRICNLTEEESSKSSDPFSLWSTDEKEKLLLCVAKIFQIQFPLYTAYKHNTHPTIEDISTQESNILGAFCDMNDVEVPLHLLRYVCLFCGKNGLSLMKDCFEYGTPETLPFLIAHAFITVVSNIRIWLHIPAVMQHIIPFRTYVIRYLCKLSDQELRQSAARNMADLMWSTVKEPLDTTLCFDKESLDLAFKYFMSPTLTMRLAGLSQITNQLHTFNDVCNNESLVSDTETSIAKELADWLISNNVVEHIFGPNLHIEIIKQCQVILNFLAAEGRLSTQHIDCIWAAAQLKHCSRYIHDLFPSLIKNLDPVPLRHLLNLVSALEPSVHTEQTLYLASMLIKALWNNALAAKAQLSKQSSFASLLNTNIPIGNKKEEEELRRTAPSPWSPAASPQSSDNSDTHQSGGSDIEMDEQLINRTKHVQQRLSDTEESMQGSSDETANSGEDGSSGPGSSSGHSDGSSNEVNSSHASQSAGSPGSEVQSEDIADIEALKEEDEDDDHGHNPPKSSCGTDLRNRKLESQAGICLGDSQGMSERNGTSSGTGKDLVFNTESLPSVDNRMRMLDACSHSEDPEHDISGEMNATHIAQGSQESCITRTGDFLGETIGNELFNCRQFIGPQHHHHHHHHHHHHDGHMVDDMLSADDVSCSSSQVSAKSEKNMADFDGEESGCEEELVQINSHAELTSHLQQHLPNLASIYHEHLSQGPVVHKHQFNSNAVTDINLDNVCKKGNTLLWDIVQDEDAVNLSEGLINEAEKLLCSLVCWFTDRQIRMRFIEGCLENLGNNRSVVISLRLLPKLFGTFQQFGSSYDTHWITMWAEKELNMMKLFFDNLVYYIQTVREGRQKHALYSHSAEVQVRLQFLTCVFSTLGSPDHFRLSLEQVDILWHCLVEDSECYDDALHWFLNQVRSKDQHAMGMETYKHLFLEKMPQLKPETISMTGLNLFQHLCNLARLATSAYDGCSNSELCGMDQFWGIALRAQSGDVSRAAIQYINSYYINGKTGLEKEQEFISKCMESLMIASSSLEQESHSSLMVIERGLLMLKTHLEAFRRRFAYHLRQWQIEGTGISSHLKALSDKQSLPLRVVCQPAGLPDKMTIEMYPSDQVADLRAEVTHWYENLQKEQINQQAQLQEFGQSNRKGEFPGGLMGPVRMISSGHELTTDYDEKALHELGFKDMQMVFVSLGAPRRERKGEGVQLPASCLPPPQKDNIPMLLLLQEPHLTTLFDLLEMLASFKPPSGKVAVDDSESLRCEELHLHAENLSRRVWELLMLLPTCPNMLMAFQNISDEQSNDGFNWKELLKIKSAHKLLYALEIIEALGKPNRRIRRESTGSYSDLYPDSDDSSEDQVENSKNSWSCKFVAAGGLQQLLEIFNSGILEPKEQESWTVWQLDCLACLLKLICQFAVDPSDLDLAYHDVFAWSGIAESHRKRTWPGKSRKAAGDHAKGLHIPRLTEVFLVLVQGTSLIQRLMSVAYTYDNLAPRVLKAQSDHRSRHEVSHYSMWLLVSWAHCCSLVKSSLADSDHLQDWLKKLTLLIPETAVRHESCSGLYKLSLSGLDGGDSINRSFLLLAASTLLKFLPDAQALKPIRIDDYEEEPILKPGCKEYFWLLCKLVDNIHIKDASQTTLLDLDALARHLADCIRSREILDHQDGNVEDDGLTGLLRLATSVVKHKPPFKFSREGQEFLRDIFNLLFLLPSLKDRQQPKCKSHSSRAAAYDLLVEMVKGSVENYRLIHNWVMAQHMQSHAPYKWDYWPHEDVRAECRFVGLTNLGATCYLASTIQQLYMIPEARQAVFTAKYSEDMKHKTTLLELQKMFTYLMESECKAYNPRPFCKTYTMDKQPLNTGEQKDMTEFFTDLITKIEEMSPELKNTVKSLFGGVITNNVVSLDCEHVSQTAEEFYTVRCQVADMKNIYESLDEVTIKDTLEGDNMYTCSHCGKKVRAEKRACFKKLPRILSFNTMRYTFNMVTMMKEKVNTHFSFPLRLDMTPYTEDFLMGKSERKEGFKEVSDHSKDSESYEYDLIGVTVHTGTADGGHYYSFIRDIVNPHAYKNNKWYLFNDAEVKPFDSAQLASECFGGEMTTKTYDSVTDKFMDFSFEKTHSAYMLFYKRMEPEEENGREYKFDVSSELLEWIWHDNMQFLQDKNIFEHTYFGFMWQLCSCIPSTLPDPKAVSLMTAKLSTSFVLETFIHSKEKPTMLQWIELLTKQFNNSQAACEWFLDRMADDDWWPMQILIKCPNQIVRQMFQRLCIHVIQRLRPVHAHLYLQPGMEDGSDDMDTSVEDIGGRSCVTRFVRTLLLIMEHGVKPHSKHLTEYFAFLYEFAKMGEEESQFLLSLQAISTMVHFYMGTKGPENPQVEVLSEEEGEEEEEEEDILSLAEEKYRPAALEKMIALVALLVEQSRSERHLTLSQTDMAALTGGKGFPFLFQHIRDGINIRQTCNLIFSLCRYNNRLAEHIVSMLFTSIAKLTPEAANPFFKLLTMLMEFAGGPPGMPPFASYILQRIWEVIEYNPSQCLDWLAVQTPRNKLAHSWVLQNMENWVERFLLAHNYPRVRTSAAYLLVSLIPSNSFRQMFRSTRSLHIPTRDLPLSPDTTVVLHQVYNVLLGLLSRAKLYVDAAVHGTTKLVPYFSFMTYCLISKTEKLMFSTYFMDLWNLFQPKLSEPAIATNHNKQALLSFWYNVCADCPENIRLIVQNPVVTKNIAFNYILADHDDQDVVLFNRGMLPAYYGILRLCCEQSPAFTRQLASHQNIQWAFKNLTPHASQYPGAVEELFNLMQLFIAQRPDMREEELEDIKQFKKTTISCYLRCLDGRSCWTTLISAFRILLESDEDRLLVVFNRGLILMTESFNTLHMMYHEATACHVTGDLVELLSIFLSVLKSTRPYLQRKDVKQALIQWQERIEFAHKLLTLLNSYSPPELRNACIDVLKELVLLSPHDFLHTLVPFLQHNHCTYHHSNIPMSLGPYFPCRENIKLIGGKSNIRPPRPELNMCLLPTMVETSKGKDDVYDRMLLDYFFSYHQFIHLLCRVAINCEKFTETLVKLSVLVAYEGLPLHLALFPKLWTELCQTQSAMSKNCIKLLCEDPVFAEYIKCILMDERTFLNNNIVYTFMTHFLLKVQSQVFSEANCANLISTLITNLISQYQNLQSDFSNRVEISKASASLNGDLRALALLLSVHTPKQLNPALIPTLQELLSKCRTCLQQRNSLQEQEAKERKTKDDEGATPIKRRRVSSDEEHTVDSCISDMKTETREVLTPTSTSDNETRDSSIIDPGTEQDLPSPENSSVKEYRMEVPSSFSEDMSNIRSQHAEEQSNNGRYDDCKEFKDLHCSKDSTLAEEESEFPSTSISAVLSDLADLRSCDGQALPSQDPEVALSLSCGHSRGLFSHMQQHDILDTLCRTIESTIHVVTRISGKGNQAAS

O=C(CCl)Nc1ccccc1C(F)(F)F
inactive: [1] -0.296 | [2] 0.187 | [3] -0.0183 | [4] 0.198 | [5] -0.1

From the supplement of paper PMC11732987, “Enantioselective OTUD7B fragment discovery through chemoproteomics screening and high-throughput optimisation” (Communications Chemistry, 2025)
